# TDP1 cell CPT: growth inhibition of DT40 Tdp1-/-;hTDP1 cells with camptothecin (screen for TDP1 inhibitors). Potency, µM (titrated, usually from 46.2 µM), for inactives: at the top dose activity change, negative = growth inhibition, hits mostly inhibitors. chicken DT40 Tdp1-/-;hTDP1 cells + 20 nM CPT, ATP luminescence, 48 h. AID 686979. 12% of 420,000 active; also: nearly all actives have a fitted effect of over 55% in size
#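 Chicken DT40 Tdp1-/- cells stably complemented with human TDP1 were seeded at 400 cells/well in medium containing 20 nM camptothecin, exposed to pin-transferred compounds, and grown at 37 °C for at least 48 hr. Viability was read as ATP luminescence.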
# HT1080NT lethal: kills 2HG-producing HT-1080-NT fibrosarcoma cells | AID 686970 | 1.6% of 360,000 active | Potency, µM (doses to about 46.1 µM), for the others: at the top dose activity, negative = less viability, actives largely listed as cytotoxic | HT-1080-NT fibrosarcoma viability, CellTiter-Glo ATP luminescence, 48 h;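 also: NT is the 2HG producing partner of a matched IDH1 knockdown line; 0% = DMSO-treated cells and -100% = media-only wells without cells; nearly all actives have a fitted effect of over 55% in size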
#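 Viability by CellTiter-Glo luminescence after 48 h compound exposure at 37C of HT-1080-NT cells (750/well, RPMI, 5% FBS). % activity scaled between DMSO wells and medium-only wells, then curve-fitted and categorized by curve class.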
# KB-V1 cytotox: kills drug-selected multidrug resistant KB-V1 cells; KB-V1 MDR cells viability, CellTiter-Glo, 72 h; Potency, µM (top dose mostly 46.1 µM), most hits filed as cytotoxic; 3.4% of 400,000 active; AID 1347076; also: nearly all actives have a fitted effect of over 60% in size
#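 Cytotoxicity toward P-gp-expressing KB-V1 cells was determined as loss of CellTiter-Glo luminescence after 72 h at 37 degrees C. Compounds were tested in quantitative HTS format across a concentration range, with curves fitted to normalized data.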
# KB-3-1 tox: kills parental KB-3-1 adenocarcinoma cells. KB-3-1 viability, CellTiter-Glo ATP luminescence, 72 h. Potency, µM (series often up to 46.1 µM), actives largely listed as cytotoxic. 1.4% of 400,000 active. AID 1347075; also: nearly all actives have a fitted effect of over 60% in size
#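 Cells are dispensed, compounds pinned in, plates held at 37 °C for 72 h, then CellTiter-Glo is added and luminescence read after 10 minutes. Cell line: parental KB-3-1 in phenol-red-free DMEM, 10% FBS.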
# HT1080 IDH1KD tx: kills HT-1080 cells with IDH1 knockdown; HT-1080 IDH1 knockdown viability, ATP luminescence, 48 h; Potency, µM (series often up to 46.1 µM), inactives show top-dose activity, negative = toxicity, hits mostly cytotoxic; 2% of 360,000 active;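 also: 0% = DMSO wells and -100% = cell-free medium wells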
#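 In this qHTS, HT-1080 cells depleted of IDH1 are exposed for 48 h at 37 °C to compound titrations. Toxicity is scored from CellTiter-Glo luminescence, with DMSO as full viability and medium alone as none.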
# DT40 TDP1 no CPT: qHTS for Inhibitors of human tyrosyl-DNA phosphodiesterase 1 (TDP1): qHTS in cells in absence of CPT | AID 686978, 2013 | DT40 Tdp1-/- hTDP1 cells, no CPT, ATP luminescence, 48 h | 15% of 420,000 active | Potency, µM (doses to about 46.2 µM), without a hit: at the highest dose activity change, negative = growth inhibition, most hits filed as inhibitors; also: nearly all actives have a fitted effect of over 55% in size
#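 Seeded 400 DT40-hTDP1 cells/well (vehicle DMSO, no 20 nM CPT); pinned compounds; ≥48 hr at 37 °C; CellTiter-Glo luminescence as viability measure.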
# Active calls of the source: *; i = inactive; ? = inconclusive; nt = no result shown; [ ] = dose if it differs, or a comment. In the library only some 19% were active in any assay of this set; here they are far more common. Calls follow the shape of the dose curve; as a rule, active = well fitted curve in the direction sought with a large enough effect; inconclusive = small, poorly fitted or top-dose-only effect, or another doubt; inactive = no such curve, though single readings can be large; an effect the other way counts as inactive or inconclusive. Unless noted, % is scaled to controls: 0 for no effect and ±100 for the full control effect; potency is read from the fitted curve at half-maximal effect.
SMILES,TDP1 cell CPT,HT1080NT lethal,KB-V1 cytotox,KB-3-1 tox,HT1080 IDH1KD tx,DT40 TDP1 no CPT
O=C(c1ccc([N+](=O)[O-])cc1)N(Cc1ccccc1)c1ccccn1,20%,5%,i,i,3%,-17%
Cc1ccc(NC(=O)COc2ccc(CCO)cc2-n2nc3ccccc3n2)cc1C,?,?,?,?,?,12µM*
CCN1CCC(N(Cc2ccc(F)cc2)C(=O)Nc2cccc(C(F)(F)F)c2)CC1,16µM*,nt,i,i,nt,16µM*
CCCN1C(=O)/C(=N\OCC(=O)Nc2ccc(C(C)C)cc2)c2ccccc21,-15%,-4%,?,i,7%,?
COc1cc(NC(=O)C2CCN(S(=O)(=O)c3ccc4c(c3)oc(=O)n4C)CC2)cc(OC)c1,?,nt,i,i,nt,21µM*
Cc1cccc(C)c1OCC(O)CNC(C)c1ccccc1 (configuration not stated),3.7µM*,?,i,i,?,5.2µM*
O=C(C[n+]1cccc2ccccc21)c1ccccc1,-2%,6%,i,i,8%,-17%
Cc1cccc(OCC(=O)NCC(=O)N/N=C/c2cc(Br)cc(Br)c2O)c1,?,?,i,?,?,?
Cc1ccc2c(C)c(C(=O)NCCN3CCOC3=O)oc2c1C,-7%,3%,i,i,-8%,15%
O=C(N/N=C\c1ccc([N+](=O)[O-])o1)c1cncc(Br)c1,4.6µM*,21µM*,?,?,16µM*,6.5µM*
Cc1cccc(NC(=O)C(C)Sc2ncnc3sccc23)c1 (configuration not stated),18µM*,-10%,?,i,-19%,15µM*
CC(=O)Nc1cccc(NC(=O)COc2ccc3c(c2)OCO3)c1,0%,1%,?,i,2%,?
CC(=O)c1csc(-c2cccc(-c3nc4ccc(Cl)cn4c3NC3CCCCC3)c2)c1,21µM*,1%,i,?,8%,?
Cc1ccc(SC(C)C(=O)Nc2ccc(S(=O)(=O)N3CCOCC3)cc2)cc1 (configuration not stated),?,12%,12µM*,i,7%,16µM*
O=S(=O)(c1ccc(Cl)cc1)N1CCN(CCc2ccccc2)CC1,-24%,2%,i,i,1%,-21%
OC[C@@H]1CN(Cc2ccc(Cl)cc2)C[C@H](n2cnc3c(NCc4ccco4)ncnc32)O1,?,9%,?,i,14%,-27%
CCOc1cc(CNC2CCCC2)c(Cl)cc1OCC(=O)Nc1ccccc1,18µM*,-24%,i,i,-16%,18µM*
CCc1cccc(-n2nnc(-c3nc(-c4ccccc4Cl)no3)c2N)c1,8%,nt,nt,nt,nt,-2%
COc1ccc(N2CCN(C(=O)CSc3nnc(-c4cc5ccccc5cc4O)n3C)CC2)cc1,23µM*,?,2.3µM*,18µM*,?,18µM*
COCC(=O)N[C@H]1CC[C@@H](CC(=O)NCc2ccccc2OC)O[C@@H]1CO,-3%,6%,i,i,20%,-9%
COc1ccccc1C(=O)Nc1nc2cc3c(cc2s1)OCCO3,5.8µM*,?,i,?,?,5.8µM*
Cc1cc(C)nc(N2CCCC(C(=O)Nc3ccc4c(c3)OCCO4)C2)n1 (configuration not stated),-28%,?,7.3µM*,i,?,-21%
CC(=O)ON(C(C)=O)c1ccc(/C=C2/C=Cc3ccccc32)cc1,?,nt,i,i,nt,?
Cc1ccnc(N2CCCC(C(=O)Nc3nnc(C)s3)C2)n1 (configuration not stated),-10%,16%,i,i,-8%,-13%
COc1ccc(OCCn2cc(C=O)c3ccccc32)cc1,?,-12%,i,i,-7%,?
SMILES,TDP1 cell CPT,HT1080NT lethal,KB-V1 cytotox,KB-3-1 tox,HT1080 IDH1KD tx,DT40 TDP1 no CPT
CSc1nc(N2CCN(c3ccccc3)CC2)cc(N2CCN(c3ccccc3)CC2)n1,-1%,17%,i,i,29%,-25%
Cc1cccc(C)c1NC(=O)CNC(=O)C(C)N1CCN(c2cccc(Cl)c2)CC1 (configuration not stated),?,-11%,?,?,-1%,?
CCCNC(=O)C1(C)CCN(C(=O)Cc2ccc3ccccc3c2)C1 (configuration not stated),?,2%,i,i,12%,?
CCCCn1cnc2c(sc3nc4c(cc32)CSC(C)(C)C4)c1=O,?,-4%,21µM*,i,-4%,?
COc1cc(C2NC(=O)NC(C)=C2C(=O)OCC2CCCO2)cc(OC)c1OC (configuration not stated),11%,11%,i,i,6%,1%
O=C(Cn1cnc2cc([N+](=O)[O-])ccc2c1=O)NCc1ccc(Cl)cc1,-3%,-28%,i,i,-22%,?
CCOc1cc2sc(N3CCC(C(=O)NCCCN4CCCC4=O)CC3)nc2cc1Br,?,0%,i,i,0%,?
CCC/C(=C1/c2ccccc2C(=O)N1c1ccccc1)c1ccc2c(c1)OCCO2,?,?,?,?,?,-28%
O=C(CCNS(=O)(=O)c1cccc2nonc12)NC1CCCc2ccccc21 (configuration not stated),2%,-4%,23µM*,i,-8%,-17%
CCN(CC)C(=O)c1ccc2c(c1)N(Cc1c(F)cccc1Cl)C(=O)c1ccccc1S2,?,nt,i,i,nt,?
CCC1=C(OC(=O)N(CC)CC)N2C(=O)OC(=NCC3CC3)[C@]2(Cc2ccccc2)[C@H]2C1=CC[C@H]1C(=O)N(CC)C(=O)[C@H]12,16µM*,?,i,i,?,21µM*
CCC(COC(=O)Nc1cccc(C)c1C)NC(=O)OCC(C)C (configuration not stated),-23%,-5%,9.2µM*,i,-15%,-17%
COc1ccc(-c2noc(CCC(=O)N(C)c3cc(Cl)ccc3OC)n2)cc1,?,nt,i,i,nt,-29%
CCCCCN=c1ccn(Cc2ccccc2)c2ccccc12,2.7µM*,nt,nt,nt,nt,2.1µM*
C/C(=C/C(=O)N1CCc2ccccc21)C(=O)O,-21%,-2%,?,i,9%,-3%
